M1 PAM parental = M1 PAM counterscreen hit in parental CHO-K1 cells. ATP EC20, Fluo-8 calcium fluorescence; 0% at ATP EC20, 100% at ATP max. activation, % at 3 µM. AID 602247. 360,000 tested, 0.02% active;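 active means activation above the run cutoff, the mean activation of all test compounds plus 3 SD, cut at about 40% in these data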;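 further: peak over basal fluorescence ratio in a 140 s read after ATP addition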
CHO-K1 Ca antag = nonselective inhibitor or artifact in parental CHO-K1 cells. ATP-induced calcium, Fluo-8 fluorescence. inhibition, % at 3 µM. 360,000 tested, 0.6% active. AID 602250;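 active means inhibition above a per-plate cutoff, the plate's mean sample inhibition plus 3 SD, cut at about 24% in these data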;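 further: 0% = DMSO plus EC80 ATP and 100% = DMSO alone without ATP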
M1 PAM = human CHRM1 positive allosteric modulation. P11229. CHO-K1 hM1, Fluo-8 calcium fluorescence, ACh EC20; 0% = ACh EC20, 100% = maximal ACh. activation, % at 3 µM. 360,000 tested, 0.088% active; in the data active means activation above about 19%, passing the limit was not always enough
Target sequence (P11229 whole entry, looked up): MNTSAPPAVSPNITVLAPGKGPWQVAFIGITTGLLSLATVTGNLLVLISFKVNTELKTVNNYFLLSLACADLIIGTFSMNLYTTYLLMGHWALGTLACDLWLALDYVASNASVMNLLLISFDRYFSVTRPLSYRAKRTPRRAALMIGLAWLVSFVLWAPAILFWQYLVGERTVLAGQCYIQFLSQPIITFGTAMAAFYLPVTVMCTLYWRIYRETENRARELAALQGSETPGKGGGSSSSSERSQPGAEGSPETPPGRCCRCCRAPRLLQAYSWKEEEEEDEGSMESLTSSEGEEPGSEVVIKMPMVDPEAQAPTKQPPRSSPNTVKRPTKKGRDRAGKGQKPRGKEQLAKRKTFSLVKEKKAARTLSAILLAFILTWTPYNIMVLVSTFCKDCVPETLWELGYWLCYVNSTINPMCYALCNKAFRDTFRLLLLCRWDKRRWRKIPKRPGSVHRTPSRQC
M1 ag parental = M1 agonist counterscreen hit in parental CHO-K1 cells; 360,000 tested, 0.48% active; AID 602248; Fluo-8 calcium fluorescence; scaled to maximal ATP response, vehicle zero; activation, % at 3 µM; in the data active means activation above about 15%;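 further: untransfected CHO-K1 host cells lacking M1 receptor as counterscreen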
M1 ag = agonists of human M1 muscarinic receptor; CHO-K1 hM1, Fluo-8 calcium fluorescence, agonist mode; 0% DMSO, 100% acetylcholine EC100; activation, % at 3 µM; 360,000 tested, 0.33% active; AID 588814;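 active means activation above the run's mean compound activation plus 3 SD, cut at about 16% in these data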;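 further: peak over basal fluorescence ratio within a 140 s kinetic read after compound addition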
CHRM1 antagonist = human CHRM1 antagonism; P11229; CHO-K1 hM1, Fluo-8 calcium fluorescence, ACh EC80 antagonist; inhibition, % at 3 µM; 360,000 tested, 1.3% active;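 active means percent inhibition above its own plate's cutoff, namely the mean of that plate's compound wells plus 3 SD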;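 further: peak over basal fluorescence ratio during 140 s after agonist addition; 0% = ACh EC80 plus DMSO and 100% = DMSO alone without agonist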
The depositor's hits bear a star; . = not tested or not shown. Most compounds without a hit are left out; they make up all but 2.4% or so of the library.

SMILES | M1 PAM parental | CHO-K1 Ca antag | M1 PAM | M1 ag parental | M1 ag | CHRM1 antagonist
O=C(CSc1nncs1)Nc1ccc(Cl)cc1C(F)(F)F | -26 | 11 | 0 | 0 | -1 | 1
NC(=O)c1cccc(-c2cnc3c(Nc4cccc(OC(F)(F)C(F)F)c4)nccn23)c1 | -16 | 31* | 6 | 0 | 2 | -4
CC(C)[C@H](NS(=O)(=O)c1ccc2c(c1)OCCO2)C(=O)OCC(=O)Nc1ccccc1Cl | -6 | -7 | 8 | 3 | -8 | -6
CN(C)CC[C@@H](c1ccc(Br)cc1)c1ccccn1 | -2 | 6 | -26 | 0 | -8 | 42
c1ccc(CCNc2ncnc3ccccc23)cc1 | -3 | 32* | -12 | 10 | -4 | 24
S=C(NCc1ccco1)NCc1ccco1 | 12 | -9 | 11 | 0 | -3 | -18
Cc1ccc(C(=O)NNC(=S)NC(=O)c2ccc(Cl)cc2Cl)cc1 | -13 | 13 | -25 | 107* | 105* | 46*
O=C1NC(=O)C2(CCCCCCCCCCC2)N1 | -8 | -3 | 9 | 0 | 0 | -5
C[C@@H]1CN([C@H](C)CO)C(=O)CCCn2nncc2CO[C@H]1CN(C)S(=O)(=O)c1ccc(C#N)cc1 | -9 | 3 | -8 | 0 | -5 | 16
Nc1[nH]n(-c2ccccc2)c(=O)c1N=Nc1ccccc1[N+](=O)[O-] | -9 | -4 | 5 | 0 | -1 | -1
COc1ccccc1C(C)NC(=O)Cc1ccc(S(=O)(=O)N2CCOCC2)s1 (centres undefined) | 1 | 4 | -2 | 1 | -2 | 9
CCN1CCC2(CC1)N=C(c1ccc(F)cc1)C(=S)N2C(=O)c1ccc(C(C)(C)C)cc1 | -7 | 8 | -28 | 1 | -15 | 101*
CCOC(=O)N1CCC(NC(=O)c2cc(C(=O)Nc3ccc(F)cc3F)ccc2CO)CC1 | -3 | 29* | -9 | 4 | -2 | 9
Cc1ccc(Cl)cc1NC(=O)c1cc(NC(=O)C2CCCCC2C(=O)O)ccc1N1CCOCC1 (centres undefined) | 7 | -13 | 1 | 1 | -3 | 9
Cc1cccc(NC(=S)NC(=O)Cc2ccccc2)c1C | -4 | 8 | 7 | 11 | 17* | -4
Cc1cccc(NC(=O)C(C)OC(=O)CNC(=O)C2CCCCC2)c1 (centres undefined) | 19 | -10 | 16 | 0 | 11 | 2
Nc1nc(NCc2ccccc2)nc(NCc2ccccc2)c1[N+](=O)[O-] | 24 | -5 | 11 | 0 | -3 | -8
Cc1cc(C)cc(NC(=S)N2CCN(C(=O)c3ccco3)CC2)c1 | -28 | 25* | 16 | -1 | 3 | -8
O=C(O)C1CCN(C(=O)c2ccc3c(c2)OCO3)CC1 | 12 | -2 | 2 | 1 | -3 | -4
COc1ccc(C(CNC(=O)c2cccc(S(=O)(=O)N3CCCC3)c2)N2CCCC2)cc1 (centres undefined) | 2 | -10 | -7 | 0 | -7 | 7
O=C(COc1ccc(Cl)cc1)Nc1ccc(C(=O)NCc2cccnc2)cc1 | 6 | 1 | 1 | 6 | 1 | 8
O=C(Cn1cccc1C(=O)c1ccccc1)NCc1ccc2c(c1)OCO2 | 2 | 53* | 7 | -1 | -3 | -10
COc1ccc(-c2cn(Cc3ccc(C(=O)NCc4ccc(C)cc4)cc3)c(C(C)N)n2)cc1 (centres undefined) | 24 | -17 | 10 | 3 | -7 | -2
CC/C(=N\NC(=O)CSc1ncccn1)c1ccc2c(c1)OCCO2 | -9 | 26* | 1 | 0 | -12 | 0
N#CCCN1CCN(C(=S)c2ccc(-c3cc(Cl)ccc3Cl)o2)CC1 | 12 | -2 | -9 | 0 | -3 | 30*
SMILES | M1 PAM parental | CHO-K1 Ca antag | M1 PAM | M1 ag parental | M1 ag | CHRM1 antagonist
Cc1c(Br)c([N+](=O)[O-])nn1CC(=O)N1CCc2ccccc2C1 | 5 | 10 | -2 | 0 | -9 | 7
CCN(CC)c1ccc2c(c1)OC(N)=C(C#N)C2c1cccnc1 (centres undefined) | 19 | -10 | -11 | 17* | 22* | -4
Cc1ccc(/C=N/Nc2nc(C)cc(C)n2)cc1 | 4 | -5 | 17 | 0 | -2 | -15
COc1ccc(C(=O)NCCSCc2ccccc2C)cc1 | -8 | 30* | 3 | 0 | -3 | 3
COc1cc(/C=N/NC(=O)c2ccc(CN3c4cccc5cccc(c45)S3(=O)=O)cc2)cc(OC)c1O | 5 | 2 | 1 | 1 | 4 | 5
CC(NC(=O)Cc1ccc(Br)cc1)c1ccccc1 (centres undefined) | -26 | 14 | -2 | 0 | -5 | 5
COC(=O)c1ccc(NC(=S)NC2CC3CCC2C3)cc1 (centres undefined) | 11 | 13 | -6 | 16* | -4 | 17
COc1ccc(NC(=S)NCc2ccco2)cc1 | 18 | -17 | 5 | 0 | -4 | -6
C(=C\c1ccccc1)/CN1CCN(C(c2nnnn2-c2ccc3c(c2)OCCO3)C2CC2)CC1 (centres undefined) | 7 | -16 | -14 | 4 | -6 | -4
Cc1ccc(NC(=O)C(OC(=O)c2ccc(F)cc2)c2ccccc2)cc1Cl (centres undefined) | 9 | 1 | -8 | 2 | 6 | 40*
Cc1ccc(S(=O)(=O)N2C(=O)CCC2C(=O)O/N=C(\N)c2ccccc2)cc1 (centres undefined) | 10 | -5 | 19 | 1 | 18* | -9
CCOC(=O)Nc1ccc2c(c1)N(C(=O)CN(C)C)c1ccccc1S2 | 27 | -7 | -15 | 1 | -8 | 7
CCc1nc2ccc(C(=O)Nc3ccc(NC(C)=O)cc3)cn2c1N(C)CCCc1ccccc1 | 6 | 2 | -29 | 2 | -4 | 47*
CCn1c(Cc2ccccc2)n[nH]c1=S | 20 | -23 | 5 | 1 | -5 | -11
COC(=O)c1ccc(N2CCN(S(=O)(=O)c3ccc4ccccc4c3)CC2)c([N+](=O)[O-])c1 | 2 | 28* | -3 | 0 | 0 | 23
CCn1c(SC(C)C)nnc1-c1cc(-c2ccccc2)sc1N | -9 | 28* | 1 | 0 | -5 | 3
COc1ccc(CC(=O)Nc2ccc(C(=O)Nc3ccccc3C(=O)O)cc2)cc1OC | -9 | 10 | 1 | -1 | -6 | 1
O=C(CCCN1C(=O)/C(=C/c2cccs2)SC1=S)Nc1cccc(O)c1 | -5 | 15 | -17 | 9 | -1 | 25*
CN1CCC(=C2c3ccccc3Sc3ccccc32)CC1 | 7 | 1 | -26 | 1 | -6 | 100*

Screening results as filed in PubChem.
